# DRD3 agonist = activates the human D3 dopamine receptor; actives 0.58% (n = 410,000); P35462; D3R DiscoveRx beta-arrestin cells, luminescence, 90 min; max activation, %; in the data active = max activation above about 30%; note: 0% is about no effect
# Target sequence (P35462 whole entry, looked up): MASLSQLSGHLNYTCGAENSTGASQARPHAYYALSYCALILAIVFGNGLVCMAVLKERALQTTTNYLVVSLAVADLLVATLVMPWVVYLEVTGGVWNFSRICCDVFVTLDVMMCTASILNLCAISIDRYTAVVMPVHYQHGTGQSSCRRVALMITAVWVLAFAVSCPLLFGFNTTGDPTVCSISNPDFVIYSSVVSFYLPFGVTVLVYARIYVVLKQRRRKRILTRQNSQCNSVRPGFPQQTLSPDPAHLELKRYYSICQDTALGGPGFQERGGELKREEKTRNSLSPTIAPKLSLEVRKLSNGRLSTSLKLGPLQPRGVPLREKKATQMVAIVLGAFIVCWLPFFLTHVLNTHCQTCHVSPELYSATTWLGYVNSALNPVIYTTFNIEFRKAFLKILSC
#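 Agonist mode: compounds and dopamine controls were applied to plated cells for 90 min at 37 degrees C after an overnight attachment at 1500 cells/well. Luminescent read-out followed 30 - 60 minutes at room temperature with DiscoveRx detection reagent.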
# RGS4 inhibitor = inhibitors of human regulator of G protein signaling 4. AID 504845. Transcreener GDP fluorescence polarization, RGS4-accelerated GTP hydrolysis. P49798. Potency, µM (series often up to 114 µM), for inactives: top-dose activity change, negative = inhibition, actives largely listed as inhibitors. actives 0.039% (n = 390,000); active = well fitted inhibition curve with a large enough effect; inconclusive = small, poorly fitted or top-dose-only effect; inactive = no such curve, though single readings can be large or run the other way; note: potency is the fitted concentration of half-maximal effect; % is set by controls: 0 for no effect and ±100 for the full control effect; nearly all actives have a fitted effect of over 75% in size
# Target sequence (P49798 whole entry, looked up): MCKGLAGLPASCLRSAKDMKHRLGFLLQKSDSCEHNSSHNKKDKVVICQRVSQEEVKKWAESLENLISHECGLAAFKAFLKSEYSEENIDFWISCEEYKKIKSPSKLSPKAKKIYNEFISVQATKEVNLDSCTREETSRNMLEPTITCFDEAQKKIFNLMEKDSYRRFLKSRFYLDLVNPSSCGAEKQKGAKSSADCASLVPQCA
#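 MLSMR compounds (23 nl, pin-transferred) preincubated 10 min at room temperature with a 500nM (2x) first reagent, then RGS4 at 900nM (2x) plus Transcreener GDP mix added; fluorescence polarization (620/688 nm) read before and after 90 min at 30 °C.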
# DRD3 antagonist = D3 dopamine receptor (human) antagonism; D3R cells, DiscoveRx beta-arrestin luminescence, antagonist mode; active compounds read low; max response, negative = inhibition, %; actives 2.5% (n = 360,000); AID 652054; in the data active = max response below about -50%; inconclusive = no clear call, values can overlap the other calls; note: % is set by controls: 0 for no effect and ±100 for the full control effect
#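 Cells plated overnight at 1500 cells/well, then exposed to library compounds with dopamine controls for 90 minutes at 37 degrees C. DiscoveRx reagent added for 30–60 minutes at room temperature; luminescence read, quantitative HTS format.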
# uPA surface inh = inhibitors of cell surface uPA generation | cell surface uPA generation assay, qHTS | Potency, µM (top dose mostly 38.3 µM), for the others: at the top dose activity change, negative = inhibition, usual class: inhibitors | actives 0.31% (n = 330,000) | AID 540303; active = well fitted inhibition curve with a large enough effect; inconclusive = small, poorly fitted or top-dose-only effect; inactive = no such curve, though single readings can be large or run the other way; tested in mouse RAW 264.7 cells; note: potency is the fitted concentration of half-maximal effect; % is set by controls: 0 for no effect and ±100 for the full control effect; nearly all actives have a fitted effect of over 55% in size
# * marks the source's active call; other numbers are inactive results; ? = inconclusive; . = no result shown; [ ] = another dose, or the depositor's remark. Compounds with a hit are over-represented: about 3.1% of the library has one in this group of screens.
SMILES,DRD3 agonist,RGS4 inhibitor,DRD3 antagonist,uPA surface inh
OC(CNCC1COc2ccccc2O1)COCc1cccs1 (configuration not stated),-30,-17%,-71*,.
COc1cccc(NC(=O)N(CCC(C)C)C2CCN(C(C)C)CC2)c1,-33,15%,.,.
O=[N+]([O-])c1cc(S(=O)(=O)C(F)(F)F)ccc1N1CCN(c2ccccc2)CC1,-20,-10%,-54*,-9%
CCC(=O)N1CCc2cc(Br)cc(S(=O)(=O)CCC(=O)NCCc3cccc(C)c3)c21,-5,-6%,.,.
CCC1CN(C(=O)C2CCN(S(=O)(=O)c3c(C)noc3/C=C/c3ccccc3F)CC2)c2cc(Cl)ccc2O1 (configuration not stated),7,-40%,.,.
COC(=O)c1ccsc1NC(=O)CCS(=O)(=O)c1ccccc1,2,-24%,10,?
CCCCc1ccc(CC2S/C(=C(\C#N)C(=O)N3CCOCC3)N(c3ccccc3)C2=O)cc1 (configuration not stated),4,13%,9,3%
N#Cc1ccc(C(=O)Nc2ccc(Cl)c(-c3nc4cc(Cl)ccc4o3)c2)c(F)c1,-1,6%,.,.
CC[C@]12c3[nH]c4ccccc4c3CCN1C(=O)C(CC(=O)NCCCN(C)C)C[C@@H]2C(=O)N1CCN(C(=O)C2CC2)CC1 (some centres not stated),-8,28%,-59*,6%
O=[N+]([O-])c1ccc(O)c(N=Cc2sc3ccccc3c2O)c1,-26,20%,-83*,-3%
CC1(C)OC(=O)C=C[C@]2(C)[C@H]3CC[C@@]4(C)[C@H](c5ccoc5)OC(=O)[C@H]5O[C@]54[C@]3(C)C(=O)C[C@@H]12,-3,4%,13,-1%
COc1cc(C(=O)OC(C)CN2CCCC2)cc(OC)c1OC (configuration not stated),2,-30%,-11,4%
COc1cc2nc(NCc3ccc(C)cc3)n3nc(-c4ccccc4)nc3c2cc1OC,-6,27%,.,.
Cc1ccc(NC(=O)CCN2CCC(Cc3ccccc3)CC2)cc1,-17,-6%,-53*,8%
COC(=O)c1cc(Br)ccc1NC(=O)Nc1ccc(C)cc1,-6,-11%,-80*,-5%
O=C(NC1CC2CCCC(C1)N2Cc1ccccc1)C1CCCCC1 (configuration not stated),-5,7%[56.9 µM],-65*,4%
CCCCC1=CC2=C(c3ccco3)C(=O)C(C)(OC(=O)c3ccc(OC)cc3)C(=O)C2=CN1CCCCO (configuration not stated),14,-25%,-24,6%
CN(CCOCCOc1ccc(F)cc1)Cc1ccccc1,-20,40%,-89*,-8%
Cc1ccc(NC(=O)C2Cc3ccccc3N2C(=O)c2ccccc2)cc1Cl (configuration not stated),-8,-14%,.,.
COc1cc(NS(=O)(=O)c2ccc3c(c2)CC(=O)N3)cc(OC)c1OC,8,-6%,.,.
COc1ccc(C2NC(=O)C(C#N)=C(S)N2c2ccc(C)cc2)cc1OC (configuration not stated),-4,-36%,1,-25%
Cc1[nH]n(-c2ccc([N+](=O)[O-])cc2)c(=O)c1C=NCCN1CCN(C(=O)c2ccc(Br)cc2)CC1,-7,15%,-65*,-6%
COc1ccc(-c2nc(CSc3nnc(C)n4c3cc3sccc34)c(C)o2)cc1,-24,25%,.,.
O=C(NCCN1CCN(c2ccccc2F)CC1)C1CCCN(S(=O)(=O)c2cnc[nH]2)C1 (configuration not stated),27,-4%,-56*,-8%
O=C(/C=C/c1ccccc1Cl)Nc1cccc(S(=O)(=O)NC2=NCCCCC2)c1,-6,-32%,-4,-7%
SMILES,DRD3 agonist,RGS4 inhibitor,DRD3 antagonist,uPA surface inh
CCCN1C2CCCC1CC(NC(=O)c1ccccc1OCC)C2 (configuration not stated),-6,18%,?,-7%
CC(=O)Nc1nc(N2C(=O)c3ccccc3C2=O)n(-c2ccccc2)n1,-1,7%,-63*,1%
COc1ccc(/C=N/Nc2nnc(C)n2N)cc1OC(C)=O,-10,-51%,-56*,-18%
CC1CCC(C(C)C)C(OC(=O)C[n+]2cc(-c3ccc(Cl)cc3)n3c2CCC3)C1 (configuration not stated),-13,7%[11.4 µM],-16,-4%
CCCCNC(=O)Nc1ccnn1C1CCCCC1,-7,-5%,-76*,6%
CC(Oc1ccc(Cl)cc1Cl)C(=O)Nc1ccncc1 (configuration not stated),3,-9%,31,-4%
CC1CCN(c2ccc(NC(=O)c3ccc([N+](=O)[O-])o3)cc2)CC1,-25,-32%,?,3.2µM*
CCC(=O)NC1=C(NC(C)c2ccccc2)C(=O)c2ccccc2C1=O (configuration not stated),1,-6%,-16,-4%
CN(C)c1ccc(/C=C(\C#N)c2nc3ccccc3c(=O)[nH]2)cc1,-11,-23%,.,.
CN(CC(=O)Nc1ccc(F)cc1)C(=O)CCc1nc2ccccc2c(=O)[nH]1,-16,-34%,-54*,-1%
C(=C\c1ccccc1)/CN1CCN(C(c2ccccc2)c2nnnn2C2CCCCC2)CC1 (configuration not stated),-14,.,-91*,.
COc1cccc(C(NC(C)=O)c2nc(-c3ccncc3)cs2)c1 (configuration not stated),-2,.,0,.
CCc1cccc(NC(=O)c2ccc(CNS(=O)(=O)c3ccc4c(c3)C(C)(C)C(=O)N4C)cc2)c1,13,-11%,.,.
COCCn1nnnc1C(c1cc2cccc(C)c2[nH]c1=O)N1CCN(c2ccccc2F)CC1 (configuration not stated),-2,-6%,-54*,1%
CN1CCC(OC(c2ccccc2)c2ccccc2)CC1,-1,-6%,0,-1%
CCCNC(=O)c1cc(C2CCCCN2S(C)(=O)=O)on1 (configuration not stated),-26,.,-91*,.
CCOC(=O)c1c(NC(=O)c2cccs2)sc(CC)c1-c1cccs1,62*,11%,31,-5%
CC(NC(=O)CCn1c(=O)c2cccn2c2ccc(F)cc21)c1ccccc1 (configuration not stated),-32,-4%,.,.
COc1cc(-c2nnc(-c3ccncc3)o2)ccc1OCc1ccccc1,81*,-13%,49,.
CC(CCN1CCN(c2ccccc2)CC1)c1ccccc1 (configuration not stated),-13,15%,-102*,2%
COC(=O)c1[nH]c2ccccc2c1NC(=O)CN1CCC(C(N)=O)(N2CCCCC2)CC1,1,-14%,-54*,10%
O=C(O)c1ccc(/C=N\Nc2ccc(S(=O)(=O)N3CCOCC3)cc2[N+](=O)[O-])cc1,3,1%,-2,-22%
CCN1CCN(c2nc3c(S(=O)(=O)c4ccc(Br)cc4)nnn3c3ccsc23)CC1,6,11%,.,.
CN=c1scc(-c2ccc([N+](=O)[O-])cc2)n1/N=C/c1ccco1,6,-8%,9,-3%
C=CC[C@H](CC(=O)N(CCO)Cc1ccccc1)C(=O)N[C@@H](C)COC(=O)[C@H](CC=C)CC(=O)OC(C)(C)C,43*,-5%,17,-2%
SMILES,DRD3 agonist,RGS4 inhibitor,DRD3 antagonist,uPA surface inh
COc1ccc(/C=C/C(=O)NCC(=O)N/N=C/c2cc(Br)ccc2OCc2ccccc2)cc1,-10,22%,?,3%
COc1ccc(-c2cc(C(=O)NN)[nH]n2)cc1OC,1,14%,-14,10µM*
CCOc1ccc(Nc2cc(C)nc(-n3nc(C)cc3C)n2)cc1,1,-7%,-52*,-6%
CCCCCCCC/C=C\CCCCCCCC(=O)NCCc1ccc(O)c(O)c1,211*,?,76,3.2µM*
CCc1ccc(NC(=O)C(=O)NCC(c2ccc3c(c2)OCO3)N2CCOCC2)cc1 (configuration not stated),-2,3%,.,.
CSc1nc(N)c2ncn([C@H]3O[C@H](COP(=O)(O)OP(=O)(O)OP(=O)(O)O)[C@@H](O)[C@@H]3O)c2n1,.,329%[56.9 µM],.,.
COc1ccc(-c2csc3ncnc(N4CCN(c5cccc(Cl)c5)CC4)c23)cc1,8,-29%,67,11µM*
COC(=O)C1=C(C(=O)OC)SC2(S1)C(C(=O)OC)=C(C(=O)OC)SC1=C2c2cc(C)cc(C)c2NC1(C)C,-6,-13%,-78*,-6%
O=C(CCN1C(=O)S/C(=C\c2cccs2)C1=O)Nc1nccs1,4,14%,-11,9%
O=C(CSc1nc(=O)n(Cc2ccco2)c2c1CCC2)Nc1cccc(F)c1,3,5%,.,.
CCOC(=O)N(C)C[C@H]1OCc2cnnn2CCCC(=O)N([C@@H](C)CO)C[C@H]1C,-4,.,12,.
